Measurements reported in the supplement of paper PMC10338343.
± gives the standard deviation. Over roughly 8,200 sequences, “pre-steady-state target cleavage rate” has its median near 0.024; the highest 2% begin near 1.3. The sample holds the highest values, similar sequences and a random draw of the others, so the mix is not that of the screen.

Test system: MIWI (PIWIL1) piRISC loaded with L1MC piRNA (30 nt)
Test: pre-steady-state target cleavage rate (min^-1); MIWI and MILI are mouse PIWI proteins and EfPiwi is from a freshwater sponge; tags in brackets are library labels; higher = faster piRNA-guided slicing of the target
Conditions: guide: L1MC piRNA 5'p-UAACUAAAUACUAUGCAAGCUGUAGGUCCU
Outline: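 The method was Cleave-'n-Seq, in which uncleaved targets from a transcribed, DNA-blocked target RNA library were sequenced after exposure to active affinity-purified piRISC carrying one synthetic guide, with or without GTSF1 partner protein. Reactions contained 0.1 nM library, 1 nM piRISC and, where present, 500 nM GTSF1 in HEPES–potassium acetate buffer at 33 °C for 0–8 or 0–960 min. Reads were normalised to depth and to weakly complementary targets, three trials were pooled, and k3 was capped at 0.0001 min^-1. The pre-steady-state cleavage rate came from a burst-and-steady-state fit.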

[1] = auxiliary factor: 500 nM mouse GTSF1
[2] = auxiliary factor: none (no GTSF1)

Row | Sequence | pre-steady-state target cleavage rate [1] | pre-steady-state target cleavage rate [2]
1 | AGGACCUACAGCUUGCAUGGUAUUUAGUUA | 1.35 ± 0.073 | 0.0615 ± 0.012
2 | UGGAGCUACAGCUUCCAUAGUAUUUAGUUA | 0.275 ± 0.047 | 0.00584 ± 0.0013
3 | UCGACCUACAGCUUGCAAAGUAUUUAGUUA | 1.47 ± 0.056 | 0.0377 ± 0.0085
4 | UGGACCUACACGAUGCAUAGUAUUUAGAAA | 0.122 ± 0.016 | 
5 | UCCUGGAUGAGCUUGCAUAGUAAUUAGAAA | 0.0194 ± 0.0086 | 
6 | UCCUGCUACAGGUUGCAUAGUAUUUAGUUA | 1.03 ± 0.037 | 0.0257 ± 0.0052
7 | AGGACCAACAGCUUGCAUAGUAUUUAGUUA | 1.4 ± 0.05 | 0.122 ± 0.021
8 | UCGACCUACACCUUGCAUAGUAUUUAGUUA | 1.15 ± 0.046 | 0.0525 ± 0.008
9 | UGGAGGAACAGCUUGCAUAGUAUUUAGUAA | 0.754 ± 0.05 | 0.0519 ± 0.012
10 | UCCACCUACUGCUUGCAUAGUAUUUACUUA | 0.243 ± 0.025 | 0.0254 ± 0.0034
11 | UCCAGCUACAGCUUGCAUAGUAUUAAGUUA | 0.558 ± 0.043 | 0.015 ± 0.0026
12 | UCCACCUUCAGGUUGCAUAGUAUUUAGUUA | 0.817 ± 0.1 | 0.0279 ± 0.0047
13 | UCGACCUACAGCUUGGAUAGUAUUUACAAA | 0.179 ± 0.036 | 
14 | AGGACCUACAGCUUGCAUAGUAAAAACAAA | 0.268 ± 0.068 | 
15 | UCGUGGUACAGCUUGCAUAGUAUUUAGAAA | 0.305 ± 0.029 | 0.00755 ± 0.0023
16 | UGGAGCAACAGCUUGCAUAGUAUUUAGUUA | 1.39 ± 0.044 | 0.0851 ± 0.016
17 | UCCUCCUACAGGUUGCAAAGUAUUUAGUUA | 1.29 ± 0.06 | 0.0159 ± 0.0033
18 | UGGACGUACAGCUUGCAUAGUAUUUAGUUA | 1.26 ± 0.051 | 0.0691 ± 0.012
19 | UCCUGGAUCAGCUUGCAUAGUAUUUAGUUA [g2:g22:cont:t1A] | 1.36 ± 0.054 | 0.0516 ± 0.0097
20 | UCCUCCUUCAGCUUGCAUAGUAUUUAGUUA | 1.23 ± 0.036 | 0.0537 ± 0.0085
21 | UCCUGGAUGUCGAACCAUAGAUUUAGUUA | < 0.0001 | 
22 | UCCUGGAUGUCCUUGCAUACUAUUUAGUUA | 0.0164 ± 0.0047 | 0.00616 ± 0.0016
23 | UCCUGCUACAGCUCGCAUAGUAUUUAGUUA | 1.14 ± 0.062 | 0.0391 ± 0.0067
24 | UCCACCUACAGCUUGCAUAAUAUUUAGUUA | 0.552 ± 0.049 | 0.0203 ± 0.0032
25 | UCCUGGAUCAGCUUGCAUAGUAUUAAGAUA | 0.265 ± 0.05 | 0.00645 ± 0.0033
26 | UCCUGCAUACAGCUUGCAUAGUAUUUAGUUA | 1.63 ± 0.12 | 0.0686 ± 0.013
27 | UGGACCUACAGGAAGCAUAGUAUUUAGUUA | 0.994 ± 0.094 | 0.00926 ± 0.0024

Row | Sequence | pre-steady-state target cleavage rate [1] | pre-steady-state target cleavage rate [2]
28 | UCCUCGUACAGCUUGCAUAGUUUUUAGUUA | 0.478 ± 0.013 | 0.0475 ± 0.011
29 | UGGACCUACAGCUUGCAAAGUAUAUAGUUA | 0.895 ± 0.057 | 0.0204 ± 0.0062
30 | UCCUGGUACAGCUUGCAUAGUUUAUAGUUA | 0.0594 ± 0.017 | 0.0135 ± 0.004
31 | AGGAACUACAGCUUGCAUAGUAUUUAGUUA | 1.3 ± 0.041 | 0.0918 ± 0.016
32 | UCCUCCUAUCAGCUUGCAUAGUAUUUAGUUA | 1.49 ± 0.072 | 0.0492 ± 0.011
33 | UCCAGGAACAGCUUGCAUAGUAUUUAGUAA | 0.57 ± 0.047 | 0.0391 ± 0.0081
34 | UCGUCCUACUGCUUGCAUAGUAUUUAGUUA | 1.14 ± 0.048 | 0.0572 ± 0.0094
35 | UCCUCCUACACCUUGCAAAGUAUUUAGUUA | 0.831 ± 0.043 | 0.0328 ± 0.0065
36 | UCCUGGAACAGCUUGCAUAGUAUCUAGUUA | 0.508 ± 0.045 | 0.0563 ± 0.011
37 | AGGACCUACAGCUUGCAUUCUAUUUAGUAA | 0.262 ± 0.057 | 0.00441 ± 0.0024
38 | UCCUGGUACAGCUUGCAUAGUUUUUAGUAA | 0.177 ± 0.037 | 0.0195 ± 0.0054
39 | UCGACCUACAGCUUGCGUAGUAUUUAGUUA | 1.86 ± 0.066 | 0.0695 ± 0.018
40 | AGGACCUACAGCGUGCAUAGUAUUUAGUUA | 1.34 ± 0.054 | 0.0658 ± 0.011
41 | UCCUGCUACAGCUUGGUUAGUAUUUUCAAA | 0.00524 ± 0.0039 | 
42 | UGGACCUACAGUUGCAUAGUAUUUAGUUA | 1.06 ± 0.094 | 0.00944 ± 0.0032
43 | AGGACCUACAGGUUGCAAAGUAUUUAGUUA | 1.21 ± 0.045 | 0.0226 ± 0.0041
44 | UCCACCAACAGCUAGCAUAGUAUUUAGUUA | 0.97 ± 0.033 | 0.0197 ± 0.0045
45 | UCGACCUACACUUGCAUAGUAUUUAGUUA | 1.09 ± 0.045 | 0.0331 ± 0.0076
46 | UCCACCAACUGCUUGCAUAGUAUUUAGUUA | 0.828 ± 0.036 | 0.0532 ± 0.0097
47 | UCCUGGAACAGCUUGCACAGUAUUUAGUUA | 1.01 ± 0.035 | 0.0853 ± 0.018
48 | UGGACCUACGAGCUUGCAUAGUAUUUAGUUA | 0.657 ± 0.11 | 0.0557 ± 0.013
49 | UGGAGCUACAGCUUGCUUAGUAUUUAGUUA | 1.33 ± 0.062 | 0.0391 ± 0.0074
50 | UCCUGGAACAGCUUGCAUAGAUUUUAGUAA | 0.0419 ± 0.015 | 
51 | UCCUGGAUCCAGCUUGCAUAGUAUUUAGUUA | 1.31 ± 0.081 | 0.0546 ± 0.016
52 | UGGACCUACUGCUUGCAUAGUAAUUAGUUA | 0.866 ± 0.04 | 0.033 ± 0.0084
53 | UGGACCUACAGGUUGGAUAGUAUUUAGUUA | 1.33 ± 0.091 | 0.0484 ± 0.0079
54 | UCGACCUACAGCUUGCAUACAAUUUAGUUA | 0.0219 ± 0.0076 | 0.00334 ± 0.0025

Row | Sequence | pre-steady-state target cleavage rate [1] | pre-steady-state target cleavage rate [2]
55 | UCGAACUACAGCUUGCAUAGUAUUUAGUUA | 1.39 ± 0.049 | 0.0698 ± 0.011
56 | UCCACCUACAGCUUGCAUAGUAUCUUAGUUA | 0.709 ± 0.057 | 0.0225 ± 0.005
57 | UCGACCAACUGCUUGCAUAGUAUUUAGUUA | 1.43 ± 0.041 | 0.0724 ± 0.012
58 | UCCUCCUACGCUUGCAUAGUAUUUAGUUA | 1.24 ± 0.045 | 0.0478 ± 0.0094
59 | UGGUCCUUCAGCUUGCAUAGUAUUUAGUUA | 1.22 ± 0.059 | 0.0643 ± 0.011
60 | AGGACGUACAGCUUGCAUAGUAUUUAGAAA | 0.432 ± 0.06 | 0.0172 ± 0.0052
61 | UCCACCUACAGCUUGCAUAGUAUUUAGGUA | 0.3 ± 0.054 | 0.00404 ± 0.0029
62 | UCCUGCUACAGCUUGGUAAGUAUUUAGUUA | 0.0624 ± 0.011 | 
63 | UCCUGGAUCAGCUUUGCAUAGUAUUUAGUUA | 1.05 ± 0.053 | 0.0153 ± 0.004
64 | UCGAUCCUACAGCUUGCAUAGUAUUUAGUUA | 1.49 ± 0.042 | 0.0686 ± 0.013
65 | UCGGCCUACAGCUUGCAUAGUAUUUAGUUA | 1.21 ± 0.05 | 0.0767 ± 0.015
66 | UCGACCUCAGCUUGCAUAGUAUUUAGUUA | 1.38 ± 0.056 | 0.064 ± 0.013
67 | UCCUGGAUCAGCUAGCAUAGUAUUUUCAAA | 0.0506 ± 0.015 | 
68 | UCGACCAACAGCUUCCAUAGUAUUUAGUUA | 0.0723 ± 0.016 | 0.0035 ± 0.0011
69 | UCCUGGAUCAGCUUGGAUAGUAUUUAGUUA | 0.775 ± 0.064 | 0.0476 ± 0.0092
70 | UCCUCGAUCAGCUUGCAUAGUAUUUAGAAA | 0.422 ± 0.044 | 0.00569 ± 0.0022
71 | UCCUGGAUGUGCUUGCAAAGUUUUUAGUUA | 0.00751 ± 0.0037 | 0.00575 ± 0.002
72 | UCCACCUACAGCUUGCUUAGAAUUUAGUUA | 0.2 ± 0.025 | 0.00583 ± 0.0018
73 | AGGACCUACAGCUUGCAUAGUAUAUAGUAA | 0.493 ± 0.058 | 0.0216 ± 0.0048
74 | UCCUCCACAGCUUGCAUAGUAUUUAGUUA | 0.736 ± 0.027 | 0.0534 ± 0.011
75 | UGGACCUACACCUUGGAUAGUAUUUAGUUA | 0.815 ± 0.069 | 0.0418 ± 0.0063
76 | UCCUGGAUCACCAUGCAUAGUAUUUAGUUA | 0.0303 ± 0.0068 | 
77 | UCCACCUACAGCAAGCAUAGUAUUUAGAAA | 0.243 ± 0.035 | 
78 | UCCUGCAACAGCUUGCAUAGUAUUUAGAAA | 0.429 ± 0.059 | 0.00469 ± 0.0034
79 | UCCUGGUACAGGUUGCAUAGUAUUUACUUA | 0.125 ± 0.035 | 0.00733 ± 0.003
